From PubChem BioAssay (EPA / NIEHS)
The source holds several records for some structures; these can differ, active in one and inactive in another. Calls of active or inactive are those of the source. Rule for the calls: active = hit-call score of the fitted dose curve at least 0.9, where 1 is the maximum; inactive = score below 0.9.

What follows are compounds tested on KRT18 (gene 3875) (assay: BSK_BE3C_Keratin818: BioMAP Diversity Plus: BE3C Assay for Keratin 818 Biomarker Activity (AID 2284282)). Details: primary human bronchial epithelial cells.
Procedure: BSK_BE3C is a cell-based, multiplexed-readout assay that uses bronchial epithelial cell, a human lung primary cell, with measurements taken at 24 hours after chemical dosing in a 96-well plate.BSK_BE3C_Keratin818 is an assay component measured in the BSK_BE3C assay. It measures Keratin 8/18 antibody related to regulation of gene expression using ELISA technology.Data from the assay component BSK_BE3C_Keratin818 was analyzed at the endpoint, BSK_BE3C_Keratin818, in the positive analysis fitting direction relative to DMSO as the negative control and baseline of activity. Using a type of binding reporter, gain or loss-of-signal activity can be used to understand protein changes. To generalize the intended target to other relatable targets, this assay endpoint is annotated to the 'cell adhesion molecules' intended target family, where the subfamily is 'keratin'.
The levels of cell surface (or secreted, indicated by the prefix "s") biomarker endpoints were measured by ELISA. Overt cytotoxicity to cells in confluent adherent cultures (all systems other than the BT system) was assessed by measuring total protein levels using sulforhodamine B (SRB) staining in parallel cultures at the time of biomarker measurements, indicated as SRB endpoints. For proliferation assays for adherent cell types, individual cell types are cultured at sub-confluence and relative cell numbers quantified by SRB staining at time points optimized for each system (48 h: 3C and CASM3C systems; 72 h: BT and HDF3CGF systems; 96 h: SAg system). SRB was performed by staining cells with 0.1% SRB after fixation with 10% TCA and reading wells at 560 nm.Viability and proliferation of PBMC (T cells) was quantified by Alamar Blue reduction for the SAg and BT systems. For PBMC viability (referred to as PBMC Cytotoxicity within the assay endpoint names), cells were plated (75,000/well in a 96-well plate) and then chemical samples added for 1 h before addition of activators, SEB and TSST-1 (20 ng/mL final concentration each). Cells were incubated for 90 h. Then, Alamar Blue (20 uL/well) (Invitrogen, Cat DAL1100) was added for 6 h, and the plates were read with a fluorescence microplate reader at 546/580 nm (excitation/emission). For PBMC proliferation, cells were plated and activated as above but incubated for only 16 h prior to addition of Alamar Blue. Plates were read after 6 h.

outcome, inactive:
COc1ccccc1Oc1c(NS(=O)(=O)c2ccc(C(C)(C)C)cc2)nc(-c2ncccn2)nc1OCCO, O=[N+]([O-])c1cc(S(=O)(=O)Nc2ccccc2)ccc1Nc1ccccc1, CCC[Si](OC(C)=O)(OC(C)=O)OC(C)=O, CC[N+](CC)(CC(=O)Nc1c(C)cccc1C)Cc1ccccc1 (tested in a mixture with another compound), CN(C)Cc1cc(C(C)(C)C)c(O)c(C(C)(C)C)c1, CCCCC(CC)COC(=O)C=Cc1ccc(OC)cc1 (stereo not drawn), Cc1c(C(N)=O)cc([N+](=O)[O-])cc1[N+](=O)[O-], C1CN(CCOCCN2CCOCC2)CCO1, OC(C(F)(F)F)(C(F)(F)F)C(O)(C(F)(F)F)C(F)(F)F, COc1cc(CNC(=O)CCCC/C=C/C(C)C)ccc1O, COc1ccc(C(=O)c2ccccc2O)c(O)c1, CC(C)C1OCCN1CCOC(=O)NCCCCCCNC(=O)OCCN1CCOC1C(C)C (stereo not drawn)

AC50, active:
O=[N+]([O-])c1cc(S(=O)(=O)Nc2ccccc2)ccc1Nc1ccccc1 32 µM
